In all, about 330,000 compounds went through this assay and about 4,100 (1.2%) were called active. For the sample, actives were picked, then their nearest neighbours and some compounds at random. A number with no mark means an inactive call. Cut-off read from the data, not from the text of the source: active = inhibition above about 50%; inactive = the rest.
Target: Sentrin-specific protease 8 (Homo sapiens) (UniProt Q96LD8)
Assay: SENP8 protease inhibitors, primary screen, biochemical, luminescence (AID 2540)
Settings: purified SENP8, Z-RLRGG-aminoluciferin cleavage, at 10 µM, active compounds read high

Sequence of Sentrin-specific protease 8 (Homo sapiens) (Q96LD8 whole entry, looked up): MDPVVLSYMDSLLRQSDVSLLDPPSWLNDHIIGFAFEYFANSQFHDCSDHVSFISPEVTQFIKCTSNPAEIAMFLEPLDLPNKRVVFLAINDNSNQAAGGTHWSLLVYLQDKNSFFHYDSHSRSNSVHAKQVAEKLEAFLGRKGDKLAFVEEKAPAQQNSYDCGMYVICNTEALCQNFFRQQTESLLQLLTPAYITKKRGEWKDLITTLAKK

Structure (SMILES)	inhibition
O=[N+]([O-])c1ccc2oc(-c3cccc(O)c3)nc2c1	84.7% (active)
CCOc1ccc(-c2nnc(-c3ccco3)o2)cc1	73.3% (active)
O=C(Cn1c(=S)nc2ccccn21)N1CCc2ccccc2C1	0.682%
CC(=O)NCCC(=O)Nc1nc(-c2ccc3c(c2)OCCO3)cs1	-10.2%
O=C(Nc1ccc(O)cc1)c1ccc(NC(=O)c2ccco2)cc1	-13.6%
Cc1nn(C)cc1N1C(=O)c2cccc3c(N)ccc(c23)C1=O	0.391%
COc1cc(-c2nnc(Cn3cc(C(F)(F)F)ccc3=O)o2)cc(OC)c1OC	-4.14%
COc1ccc(-c2cn3ccc(C)cc3n2)cc1	95.5% (active)
COc1ccc2[nH]c(C(=O)Nc3ccccc3Cl)cc2c1	-24.6%
O=C1c2ccccc2-c2ncnc3c(N4CCOCC4)cc(N4CCOCC4)c1c23	-2.88%
COC(=O)[C@@H](NC(=O)NCc1cccc(OC)c1)C(C)C	0.612%
COC(=O)c1ccc(NCC(=O)N2CCCCCC2)cc1	-5.06%
CCc1ccc2oc(-c3ccc(N)cc3)nc2c1	89.6% (active)
CN(C)CCCN(C(=O)c1ccc(S(=O)(=O)N2CCCCCC2)cc1)c1nc2cc3c(cc2s1)OCCO3	6.61%
COc1cc(C(=O)NCC2(c3ccccc3)CCCC2)ccc1OC(C)C	1.28%
N/C(=N\OC(=O)c1cc(-c2ccccc2)nc2ccccc12)c1ccncc1	-5.5%
CSCc1ccc(C(=O)Nc2cc(C)cc(C)c2)cc1	72.8% (active)
CCC(Cc1ccccc1)NC(=O)C1CCCCC1 (configuration not stated)	-7.47%
O=C(Nc1ccccc1)c1ccc2c(c1)OCCCO2	75.9% (active)
COc1cc(/C=C(\C#N)c2nc3ccccc3[nH]2)ccc1O	91.8% (active)
O=C(NCc1ccccc1Cl)C1CCCN1S(=O)(=O)c1ccc(F)cc1 (configuration not stated)	-7.31%
COc1ccccc1C(=O)Nc1ccc(NC(=O)c2ccco2)c(C)c1	42.6%
CCCn1c(SCC(=O)c2ccc3c(c2)OCCO3)nnc1C(C)C	1.93%
CCCCN(C(=O)CCNC(=O)NC12CC3CC(CC(C3)C1)C2)c1c(N)n(CCCC)c(=O)[nH]c1=O	-4.31%
CCOC(=O)c1cc2cc3ccccc3cc2oc1=O	-4.84%
Cc1ccc(S(=O)(=O)N2CCCCC2)cc1NC(=O)c1cccnc1	-12.3%

Structure (SMILES)	inhibition
CC(C)Oc1ccc(Oc2ccc(C(F)(F)F)cn2)cc1	-8.39%
COc1ccc(N(CC(=O)N/N=C/c2cccc3c2OCCO3)S(=O)(=O)c2ccc(NC(C)=O)cc2)cc1	-14.1%
Cc1ccc(OCc2nc3ccccc3n2C)cc1	51.5% (active)
COc1cccc(C(=O)Nc2ccc(N3CCCC3)cc2)c1	96.4% (active)
O=C(Nc1ccc2c(c1)CCC2)c1ccc(Br)s1	61.5% (active)
Cc1ccc(CS(=O)Cc2ccc(C(=O)N3CCOCC3)o2)cc1 (configuration not stated)	-6.99%
COc1ccc(CNC(=O)COc2ccccc2C(=O)c2cnn(-c3ccccc3)c2)cc1OC	55.6% (active)
O=C(Nc1nnc(C2CC2)s1)c1cc(Cl)sc1Cl	-4.61%
C[C@@H](C(=O)Nc1ccc2ccccc2c1)[C@@H]1C[C@@]1(C)[C@@H](NC(=O)c1cccnc1)c1ccccc1	13.1%
CCOC(=O)c1sc(NC(=O)c2sc(C)nc2C)nc1C	13.7%
COC(=O)c1ccc(C)c(NC(=O)C2CC(=O)N(C3CCCC(C)C3C)C2)c1 (configuration not stated)	-6.55%
N#CCc1c(C#N)c(N)nc(N2CCCC2)c1C#N	0.98%
COc1cccc(/C=C/C(=O)OCC(=O)N2CCN(c3ccccc3)CC2)c1	-5.84%
COC(=O)C1=C(C(=O)OC)C2(OC1c1ccc(Br)cc1)C(=O)c1ccccc1C2=O (configuration not stated)	-0.809%
COCC(C)n1c(C)cc(C(=O)COc2ccc(C)nc2[N+](=O)[O-])c1C (configuration not stated)	4.55%
O=C(Nc1ccccc1)c1cc2ccccc2[nH]1	72% (active)
O=C(NCC1CC1)c1onc(CSc2ccccc2)c1C(=O)NCC1CC1	1.24%
Oc1ccc(N=Nc2nccs2)c(O)c1	72.7% (active)
Fc1ccc(COc2ccc(-c3nnco3)cc2)cc1	52.5% (active)
O=C(CSc1cccc[n+]1[O-])NCCCc1ccccc1	3.26%
NNC(=O)c1cnn(-c2ccccc2)c1C(F)(F)F	-1.96%
CCCn1c(C)cc(/C=C(\C#N)C(=O)OCC(=O)Nc2cc(OC)c(OC)c(OC)c2)c1C	1.35%
Cc1c(CC(=O)NCC(=O)NCC(=O)O)c(=O)oc2cc3oc4c(c3cc12)CCCC4	-13.4%
COc1cc(N=Cc2c(O)c3ccccc3oc2=O)c(OC)cc1Cl	20%
Cc1ccc(Nc2ncnc3c2cnn3C)c(C)c1	0.699%
O=C(Nc1ccc(N2CCOCC2)cc1)c1cccc(S(=O)(=O)N2CCOCC2)c1	-6.21%

Structure (SMILES)	inhibition
O=C(c1ccc(CSc2ccccc2)cc1)N1CCCCCC1	64.4% (active)
COc1cc(NC(=O)c2ccc3c(c2)OCO3)ccc1NC(=O)c1cccs1	-17.4%
CC(Sc1nnc(-c2cccs2)n1C1CC1)C(=O)NCC1CCCO1 (configuration not stated)	-0.203%
C=CCN(c1ccc(C(=O)Nc2cc(C)cc(C)c2)cc1)S(C)(=O)=O	3.93%
CCN(CC)S(=O)(=O)c1ccc(-c2cn3ccc(C)cc3n2)cc1	-1.4%
O=C(CCc1nc2ccccc2c(=O)[nH]1)OCC(=O)c1cccc(Cl)c1	-5.04%
O=C1C2CCCN2C(=O)N1CCCCN1CCN(c2cccc(C(F)(F)F)c2)CC1 (configuration not stated)	11.4%
CC(=O)c1cccc(NC(=O)c2cc(C)nn2-c2ccccc2)c1	-2.45%
CCCOc1ccc(C(=O)NCCc2ccccc2)cc1	52% (active)
CC(=O)c1cnc(SCC(=O)O)nc1C	6.9%
CC(=O)N1CCC(C(=O)OCc2ccc(Cl)cc2)(c2ccccc2)CC1	-16%
CC(C)[C@@H]1NC(=O)c2cc([N+](=O)[O-])cc(I)c2NCCC[C@@H](C(=O)NC(CC(=O)O)C(N)=O)NC(=O)[C@H](CO)NC1=O (some centres not stated)	3.05%
Cc1noc(C)c1COC(=O)COc1ccc(-c2ccccc2)cc1	-5.47%
Cc1ccc(C(c2nnnn2CS(=O)(=O)c2ccc(C)cc2)N2CCC(C)CC2)cc1 (configuration not stated)	4.98%
COc1ccc(F)cc1C(=O)C1CCCN(C(=O)CCc2ccccn2)C1 (configuration not stated)	29.7%
COc1ccc(C(=O)OCC(=O)c2ccc(C)c(S(=O)(=O)N3CCOCC3)c2)cc1OC	-6.51%
COC(=O)c1ccc(NC(=O)Nc2ccc(C)cc2)cc1	-16%
COc1ccc(-n2nnnc2CNC(=O)c2ccc3ccccc3c2)cc1	-10.6%
CSc1ccc(/C=N\NC(=O)CC(=O)NC(C)C)cc1	5.31%
Nc1ccc(-c2nnc(-c3ccccc3)o2)cc1	40%
O=C(Nc1ccccc1C(=O)N1CCOCC1)c1ccc(CSc2ccccc2)cc1	-3.32%
Cc1cc(N2CCOCC2)nc(-c2ccc(Br)cc2)n1	-13.3%
COc1ccc(S(=O)(=O)Nc2ccc(F)cc2)c(C)c1C	3.56%
COc1ccc(CCc2nc(-c3cccs3)no2)cc1	-14.5%
O=[N+]([O-])c1c(NCCO)cc(Sc2nc3ccccc3s2)c2nonc12	85% (active)
Cc1nc(COc2cc3oc(=O)cc(C)c3cc2Cl)cs1	-13.3%

Structure (SMILES)	inhibition
Cc1cccc(NC(=O)/C=C/c2ccc3c(c2)OCO3)n1	73.5% (active)
N#Cc1cc([N+](=O)[O-])ccc1NC(=O)COC(=O)c1cnccn1	-2.92%
COc1ccc(/C=C2\SC(=O)N(CCC(=O)NCCCn3ccnc3)C2=O)cc1	-11.9%
CN1CCN(c2ncc3c(n2)CC(c2ccccc2F)CC3=O)CC1 (configuration not stated)	-5.2%
CCOC(=O)c1cccnc1NC(=O)c1ccncc1	-5.42%
Cc1oc(-c2cccc(Cl)c2)[n+]([O-])c1C	-7.45%
COc1cc(/C=C(\C#N)c2nc3c(s2)CC(C)CC3)ccc1O (configuration not stated)	-4.73%
O=C(CCCCCn1c(=S)[nH]c2ccsc2c1=O)NC1CCCCC1	0.315%
O=C(/C=C/c1ccco1)Nc1ccc(Oc2ccccc2)cc1	58.9% (active)
COc1cccc(C(=O)NNC(=O)c2cccc(F)c2)c1	-1.03%
O=C(Nc1cccc([N+](=O)[O-])c1)c1ccc2c(c1)OCO2	59.1% (active)
O=C(CSC(=S)N1CCOCC1)c1cc(Br)cc(Br)c1O	-4.17%
CC1CC(C)CN(CCC(=O)Nc2ccc3c(c2)CCC3)C1 (configuration not stated)	7.63%
COc1ccc(CNC(=O)Cc2ccc(-c3ccccc3)cc2)cc1OC	-1.75%
Cc1ccc(-c2nc3ccccc3[nH]2)cc1N	87.1% (active)
COc1ccccc1CNC(=O)[C@@H]1CCCN1C(=O)[C@@H]1Cc2ccccc2CN1C(=O)OC(C)(C)C	-1.1%
O=C(O)Cc1ccc(NC(=O)Nc2cccc3ccccc23)cc1	-11%
COc1cccc(C(=O)NC(=O)Nc2nc(C)cc(C(F)(F)F)n2)c1	-10.3%
COc1ccc(C2C3=C(OC(C)=O)c4ccccc4C3=Nc3c2c(=O)n(C)c(=O)n3C)cc1 (configuration not stated)	7.93%
Cc1cc(C(=O)N/N=C/c2ccc(N3CCOCC3)cc2)c(C)o1	84.5% (active)
CCc1ccc(Oc2coc3cc(O)ccc3c2=O)cc1	-15.7%
C/C(=N\Nc1nncc2ccccc12)c1ccc(Cl)c([N+](=O)[O-])c1	5.46%
Cc1ccc(NC(=O)CSc2nnc(CNC(=O)c3ccccc3F)o2)cc1	0.136%
COc1ccc(/C=C2\SC(=O)N(CCC(=O)NC3CCS(=O)(=O)C3)C2=O)cc1 (configuration not stated)	2.13%

Source: PubChem BioAssay AID2540 (Sanford-Burnham Center for Chemical Genomics, 2010)
